Data published in publication PMC5540273 (PLoS ONE, 2017).

Experiments:
Settings in all cases: concentration: 1 μM, replicates: in singlicate; n = 1
[1] = test system: T1, TRKC
T1 construct: gene NTRK3

[2] = test system: TRPM6
[3] = test system: TSSK1B
[4] = test system: TSSK3
[5] = test system: TTK
[6] = test system: TXK
[7] = test system: TYK2(JH1domain-catalytic)
[8] = test system: TYK2(JH2domain-pseudokinase)
[9] = test system: TYRO3
[10] = test system: ULK1
[11] = test system: ULK2
[12] = test system: ULK3
[13] = test system: T2, VEGFR2
T2 construct: gene KDR

[14] = test system: T3, VPS34
T3 construct: gene PIK3C3

[15] = test system: VRK2
[16] = test system: WEE1
[17] = test system: WEE2
[18] = test system: WNK1
[19] = test system: WNK2
[20] = test system: WNK3
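Note: KINOMEscan kinase panel screen.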

| Compound | %Inh [1] [%] | %Inh [2] [%] | %Inh [3] [%] | %Inh [4] [%] | %Inh [5] [%] | %Inh [6] [%] | %Inh [7] [%] | %Inh [8] [%] | %Inh [9] [%] | %Inh [10] [%] | %Inh [11] [%] | %Inh [12] [%] | %Inh [13] [%] | %Inh [14] [%] | %Inh [15] [%] | %Inh [16] [%] | %Inh [17] [%] | %Inh [18] [%] | %Inh [19] [%] | %Inh [20] [%] |
| --- | --- | --- | --- | --- | --- | --- | --- | --- | --- | --- | --- | --- | --- | --- | --- | --- | --- | --- | --- | --- |
| O=C(Nc1ccccc1F)NC1CCN(c2ccnc(Nc3ccc(F)cc3)n2)C1 (stereo not drawn) [GSK1379722] | 22 | 0 | 12 | 31 | 7 | 16 | 23 | 20 | 0 | 0 | 0 | 8 | 0 | 0 | 16 | 9 | 0 | 10 | 0 | 38 |
| Nc1nc(-c2cccnc2)c(-c2ccnc3ccccc23)s1 [GW684083] | 25 | 14 | 0 | 9 | 0 | 0 | 41 | 62 | 0 | 5 | 0 | 18 | 0 | 72 | 16 | 27 | 11 | 0 | 0 | 31 |
| Fc1ccc(-c2ncn(CCCNCc3ccccc3)c2-c2ccncc2)cc1 | 19 | 12 | 20 | 20 | 0 | 0 | 44 | 0 | 0 | 0 | 19 | 14 | 0 | 0 | 13 | 0 | 4 | 0 | 0 | 0 |
| CCc1nc(-c2cccc(C)c2)c(-c2ccnc(NC(=O)c3ccccc3)c2)s1 | 15 | 0 | 0 | 1 | 16 | 0 | 24 | 17 | 0 | 1 | 9 | 14 | 0 | 14 | 0 | 0 | 10 | 0 | 59 | 0 |
| O=C(CCO)NCCn1ccc2ncnc(Nc3ccc(Oc4cccc(C(F)(F)F)c4)c(Cl)c3)c21 | 0 | 0 | 0 | 2 | 0 | 0 | 0 | 0 | 0 | 0 | 0 | 0 | 0 | 0 | 0 | 1 | 0 | 0 | 0 | 0 |
| CCC(CC)(CC)n1cnc2c(N)ncnc21 [SKF-97620] | 37 | 58 | 0 | 3 | 0 | 0 | 21 | 41 | 12 | 31 | 2 | 42 | 13 | 34 | 0 | 9 | 6 | 21 | 0 | 26 |
| COc1ccc(-c2oc3ncnc(N)c3c2-c2ccc(OC)cc2)cc1 [SB-589132] | 71 | 0 | 19 | 22 | 31 | 11 | 53 | 98.9 | 0 | 9 | 0 | 39 | 16 | 17 | 56 | 33 | 0 | 22 | 35 | 52 |
| CN1c2ccc(-c3ccc(C(=O)NCCO)cc3)cc2-c2[nH]ncc2S1(=O)=O | 0 | 2 | 0 | 0 | 10 | 0 | 51 | 89 | 25 | 0 | 30 | 0 | 44 | 30 | 0 | 0 | 1 | 0 | 0 | 0 |
| Nc1nc(-c2ccccn2)c(-c2ccnc3ccccc23)s1 [GW548057] | 45 | 0 | 0 | 9 | 2 | 0 | 24 | 29 | 0 | 0 | 0 | 13 | 12 | 9 | 62 | 13 | 0 | 15 | 11 | 50 |
| Cc1cc(N2CCC(NS(=O)(=O)c3ccc(F)cc3)CC2)nc(Nc2cccc(C#N)c2)n1.O=C(O)C(F)(F)F [GSK1653537] | 0 | 0 | 27 | 8 | 1 | 0 | 0 | 2 | 0 | 0 | 0 | 4 | 0 | 0 | 0 | 10 | 15 | 6 | 13 | 2 |
| NC(=O)c1sc(-n2cnc3ccccc32)cc1OCc1ccccc1F [GSK1024306] | 16 | 0 | 0 | 20 | 12 | 0 | 13 | 28 | 0 | 0 | 0 | 9 | 6 | 31 | 7 | 7 | 0 | 3 | 27 | 23 |
| Fc1cccc(COc2ccc(Nc3ncnc4sc(-c5ccc[nH]5)cc34)cc2Cl)c1 [GW707818] | 14 | 30 | 0 | 7 | 0 | 5 | 17 | 10 | 0 | 0 | 0 | 1 | 8 | 0 | 26 | 6 | 0 | 12 | 6 | 13 |
